In all, about 100,000 compounds went through this assay and about 770 (0.77%) were called active. No stated cut-off is given here; in the data, active means inhibition above about 50%; inactive means the rest. This excerpt belongs to a sample that is enriched for actives.

For the assay, the target named is Gag-Pol polyprotein (Human immunodeficiency virus type 1 group M subtype B (isolate HXB2)) (UniProt P04585). Put plainly: RNase H inhibition, HIV 1 Gag Pol polyprotein, FRET biochemical assay, screening (AID 372). The note with it: HIV-1 RT RNase H, FRET RNA/DNA substrate fluorescence; at 10 µM; stronger effect = higher value.
In general, inhibition refers to the relative decrease from the control value, in per cent. For `COc1ccc(-c2nc3cc(NC(=S)NC(=O)c4ccccc4C)ccc3o2)cc1`, the inhibition was 7% (inactive).

In the case of `Cc1ccccc1NC(=O)c1c(NC(=O)c2ccco2)sc2c1CCC2`, the inhibition is 24% (inactive).

Regarding `COc1ccccc1C1NC(=S)NC(C)=C1C(C)=O` (centres undefined), the inhibition is 5% (inactive).

In the case of `Cc1ccc2cccc(OS(=O)(=O)c3ccc(Cl)c(C)c3Cl)c2n1`, the inhibition is 52% (active).

On to `CC(C)Cc1ccc(-c2csc(/C(C#N)=C/Nc3ccccc3)n2)cc1`, for which the inhibition was 0% (inactive).

As for `Cc1ccc(C(=O)NC(=S)Nc2ccc(Cl)c(-c3nc4ccc(C)cc4o3)c2)cc1`, the inhibition is 15% (inactive).

Consider `CCc1ccccc1N1C(=O)/C(=C/c2ccc(N3CCCCC3)o2)C(=O)NC1=S`, for which the inhibition was 19% (inactive).

`N#C/C(=C\c1ccc(OC(=O)c2ccco2)cc1)C(=O)Nc1ccccc1Br`: the inhibition is 50% (active).

Turning to `COc1ccc(C(=O)/C=C/c2ccc(-c3cc(Cl)ccc3Cl)o2)cc1`, the inhibition was 15% (inactive).

As to `COC(=O)c1ccc(NC(=O)Cc2ccc(OC)cc2)cc1`, the inhibition is 1% (inactive).

For `Cc1ccc(C)n1-c1ccc(Cl)c(C(=O)O)c1`, the inhibition is 53% (active).

Consider `CCc1ccccc1NC(=O)C(=O)NCCCOC`, for which the inhibition is 14% (inactive).

Consider `O=C(Nc1nnc(CSCc2ccccc2Cl)s1)Nc1ccc(Cl)cc1Cl`, for which the inhibition was 46% (inactive).

For the molecule `Cc1ccc([N+](=O)[O-])cc1-c1[nH]c(-c2cccc(O)c2)nc1-c1ccccc1`, the inhibition is 32% (inactive).

With `O=C(c1ccc(Cl)c(Cl)c1)c1ccc(N2CCCCC2)c([N+](=O)[O-])c1`, the inhibition is 19% (inactive).

As for `COc1ccc(-c2nn(-c3ccccc3)cc2/C=N/NS(=O)(=O)c2ccccc2)cc1`, the inhibition was 15% (inactive).

Regarding `CCOc1ccc(C(=O)Nc2cccc(S(N)(=O)=O)c2)cc1Br`, the inhibition is 4% (inactive).

Regarding `O=C(NNc1nc(Nc2ccccc2)nc(N2CCOCC2)n1)Nc1ccc(Cl)cc1`, the inhibition is 72% (active).

Take `COc1ccc(CC(=O)N/N=C/c2ccc(-c3cc(Cl)ccc3C)o2)cc1`: the inhibition was 74% (active).

In the case of `COc1ccccc1/C=C1/C(=O)N(c2ccc(Cl)c(Cl)c2)N=C1C`, the inhibition was 3% (inactive).

`O=C(N/N=C/c1ccc(I)cc1)C1CC(=O)N(c2ccccc2)C1` (centres undefined): the inhibition was 9% (inactive).

Turning to `CC(=O)c1ccc(C)cc1OC(=O)c1ccc(Cl)cc1`, the inhibition is 21% (inactive).

Take `COc1ccc(C(=O)NC(=S)Nc2ccc(NC(=O)c3cc4ccccc4o3)c(OC)c2)cc1`: the inhibition is 7% (inactive).

Turning to `COC(=O)CSc1nc(N)c(C#N)c(-c2ccc(O)cc2)c1C#N`, the inhibition was 2% (inactive).

Take `Brc1ccc(CN2CCN(c3ncccn3)CC2)s1`: the inhibition is 1% (inactive).

In the case of `CC1=C(C(=O)Nc2ccc(Br)cc2)C(c2ccccc2)NC(=O)N1` (centres undefined), the inhibition was 18% (inactive).

For the molecule `O=S(=O)(CCc1nnc(-c2ccc(Br)cc2)o1)c1ccc(Cl)cc1`, the inhibition is 2% (inactive).

`Cc1ccc(-c2nc(NC(=O)c3cccc(F)c3)sc2-c2ccccc2)cc1`: the inhibition was 16% (inactive).

`COc1cc(/C=C(\C#N)c2nc3ccccc3s2)cc(Br)c1O`: the inhibition was 5% (inactive).

With `C=CCN1C(=O)/C(=C\c2ccc(-c3ccc([N+](=O)[O-])cc3)o2)SC1=S`, the inhibition is 4% (inactive).

On to `CCOC(=O)C1=C(O)/C(=C/c2cc(OC)c(O)c(OC)c2)SC1=Nc1ccccc1`, for which the inhibition is 13% (inactive).

For `CCCOc1ccc(C(=O)Nc2ccc3oc(-c4c(F)c(F)c(F)c(F)c4F)nc3c2)cc1`, the inhibition was 14% (inactive).

`Cc1cc2nc(-c3ccc(NC(=O)/C=C/c4ccco4)cc3)oc2cc1C`: the inhibition was 57% (active).

Regarding `COc1cccc(OC)c1OCC(O)CN1CCC(CN2C(=O)c3cccc4cccc(c34)C2=O)CC1` (centres undefined), the inhibition was 19% (inactive).

As to `CC1=NN(c2ccccc2)C(=O)C1C(c1ccc([N+](=O)[O-])cc1)C1C(=O)N(c2ccccc2)N=C1C` (centres undefined), the inhibition was 4% (inactive).

On to `O=C(Nc1ccc(Cl)cc1)c1ccccc1C(=O)c1ccc(Cl)cc1`, for which the inhibition was 18% (inactive).

With `CCN(CC)CCCCCOc1cc(C)cc(C)c1`, the inhibition is 17% (inactive).

On to `O=[N+]([O-])c1cc2c(cc1C=Nc1cc(Cl)cc(Cl)c1)OCO2`, for which the inhibition was 5% (inactive).

With `COc1ccc(C(NC(=O)C(C)C)c2ccc3cccnc3c2O)cc1OC` (centres undefined), the inhibition was 5% (inactive).

For `O=C1C=C/C(=N\S(=O)(=O)c2ccccc2)C=C1Cl`, the inhibition was 19% (inactive).

In the case of `CCCCCOC(=O)C1=C(C)NC(=O)NC1c1ccc(Br)cc1` (centres undefined), the inhibition is 20% (inactive).

`CCCC(C)C(=O)Nc1cccc([N+](=O)[O-])c1C` (centres undefined): the inhibition was 11% (inactive).

Turning to `COc1ccc(/C=C2\SC(=S)NC2=O)c(OC)c1OC`, the inhibition is 0% (inactive).

For `O=C1OC(c2ccccc2)=C/C1=C\c1c(Cl)cccc1Cl`, the inhibition is 50% (active).

For `Cc1cc2nn(-c3ccccc3)nc2cc1NC(=O)c1cccc([N+](=O)[O-])c1C`, the inhibition was 16% (inactive).

As to `COc1ccc(C(NC(=O)c2ccco2)c2ccc(OC)c(OC)c2)cc1` (centres undefined), the inhibition is 23% (inactive).

As for `CC1=C(C(=O)OC2CCCCC2)C(c2ccccc2[N+](=O)[O-])C2=C(CCCC2=O)N1` (centres undefined), the inhibition was 10% (inactive).

In the case of `COc1ccccc1NC(=O)C(=O)NCc1ccccc1`, the inhibition is 27% (inactive).

`O=[N+]([O-])c1ccc(/C=C/C=N/Nc2nc(N3CCOCC3)nc(N3CCOCC3)n2)cc1`: the inhibition was 2% (inactive).

Consider `COc1ccc(C(=O)N2CCc3ccccc3C2)cc1`, for which the inhibition is 15% (inactive).

In the case of `Cc1cc(/C=N/O)c(C)n1-c1ccc(N(C)C)cc1`, the inhibition was 11% (inactive).

Consider `CCN1C(=O)/C(=C\c2ccc(O)c(O)c2)SC1=S`, for which the inhibition is 81% (active).

Take `Cc1cc(/C=N/NC(N)=S)c(C)n1-c1ccc(Cl)cc1`: the inhibition was 23% (inactive).

On to `N#C/C(=C\c1ccccc1)C(=O)Nc1ccccc1Br`, for which the inhibition was 9% (inactive).

Take `O=C(O)c1cccc(C(=O)O)c1N(c1ccccc1)c1ccccc1`: the inhibition was 40% (inactive).

Turning to `C=CCc1ccc(OCCOc2cccc(/C=C3\SC(=S)N(CC)C3=O)c2)c(OC)c1`, the inhibition was 26% (inactive).

Take `COc1ccc(/C=C\C(=O)Nc2ccc3oc(-c4cccnc4)nc3c2)cc1`: the inhibition was 7% (inactive).

`CC(=O)Nc1ccc(N2C(=O)c3cccc4c(C(=O)c5ccccc5)ccc(c34)C2=O)cc1`: the inhibition is 20% (inactive).

Take `CCOC(=O)c1c(NC(=O)Cc2ccc(OC)cc2)sc2c1CCN(C(=O)OCC)C2`: the inhibition was 50% (active).

With `O=C(Nc1nnc(C(c2ccccc2)c2ccccc2)s1)Nc1ccc(Cl)cc1Cl`, the inhibition was 52% (active).

Consider `O=C(Cc1cccs1)Nc1ccc(/C=C/C(=O)c2ccccc2)cc1`, for which the inhibition was 8% (inactive).

`Cc1ccc2oc(-c3cc(NC(=O)c4ccc(I)cc4)ccc3O)nc2c1`: the inhibition is 10% (inactive).

For `O=C(Nc1ccccc1C(=O)N1CCCC1)c1ccccc1`, the inhibition is 0% (inactive).

Regarding `Cc1sc(NC(=O)C2CCCCC2)c(C(N)=O)c1C`, the inhibition was 7% (inactive).

The record behind these values is PubChem BioAssay AID372 (MTDP, 2006).
